Experimental data taken from PubChem BioAssay AID1851 (National Center for Advancing Translational Sciences (NCATS), 2009).
Screen size: about 16,000 compounds; about 5,100 (32%) were called active. Another 25% or so got no clear call; they are omitted. This is one part of the list. A number with no mark means an inactive call. Calls follow the shape of the dose curve; as a rule, active = well fitted curve in the direction sought with a large enough effect; inconclusive = small, poorly fitted or top-dose-only effect, or effect the other way; inactive = no such curve, though single readings can be large or run the other way.

molecular target: Cytochrome P450 3A4 (Homo sapiens) (UniProt P08684); experiment: Cytochrome panel assay with activity outcomes; conditions: recombinant CYP, pro-luciferin dealkylation, luminescence, p450-cyp3a4; series mostly up to 57.1 µM
% is scaled to controls: 0 for no effect and ±100 for the full control effect.

Cytochrome P450 3A4 (Homo sapiens), sequence (P08684 whole entry, looked up): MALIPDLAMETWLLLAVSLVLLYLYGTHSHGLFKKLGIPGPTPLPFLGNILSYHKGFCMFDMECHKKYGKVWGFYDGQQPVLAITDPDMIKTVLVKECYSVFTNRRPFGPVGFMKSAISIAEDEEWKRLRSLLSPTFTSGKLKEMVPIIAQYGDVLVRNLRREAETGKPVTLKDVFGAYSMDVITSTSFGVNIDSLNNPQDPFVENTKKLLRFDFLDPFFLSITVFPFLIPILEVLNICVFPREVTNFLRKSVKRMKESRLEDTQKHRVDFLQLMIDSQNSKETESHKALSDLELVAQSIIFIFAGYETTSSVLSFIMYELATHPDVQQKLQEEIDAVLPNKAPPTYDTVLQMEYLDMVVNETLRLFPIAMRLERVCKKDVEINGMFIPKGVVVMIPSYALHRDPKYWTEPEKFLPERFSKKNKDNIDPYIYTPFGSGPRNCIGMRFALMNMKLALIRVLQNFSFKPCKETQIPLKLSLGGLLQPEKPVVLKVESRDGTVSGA

**Q.** With `CC1=NN(c2ccc(S(=O)(=O)O)cc2C)C(=[OH+])[C@H]1N=Nc1cc(S(=O)(=O)O)ccc1C(=O)O.O.[Cr]` as the compound, how does the activity, negative = inhibition read?
**A.** Its activity, negative = inhibition is 12.6% [at 11.4 µM].

**Q.** Which activity, negative = inhibition does the source give for `O=C(NCP(=O)(O)O)c1cccnc1` here?
**A.** Its activity, negative = inhibition is -14.3% [at 11.4 µM].

**Q.** `O=C(O)[C@H]1C[C@@H]1[C@H](NP(=O)(c1ccccc1)c1ccccc1)c1ccccc1` was tested. Which activity, negative = inhibition did it give?
**A.** The activity, negative = inhibition was “inactive”.

**Q.** `c1ccc(CN2CCN(Cc3ccc4c(c3)OCCO4)CC2)cc1` was tested. Which activity, negative = inhibition did it give?
**A.** The activity, negative = inhibition was -16.2% [at 11.4 µM].

**Q.** For `CC1=NCCc2c1[nH]c1cc(O)ccc21`, which activity, negative = inhibition is on record?
**A.** The activity, negative = inhibition was -15.3% [at 25.6 µM].

**Q.** `c1ccc2c(c1)-c1ccccc1C2N1CC2CCC(CC2)C1` was tested. Which activity, negative = inhibition did it give?
**A.** Its activity, negative = inhibition is -5.36% [at 11.4 µM].

**Q.** `C[C@@H]1O[C@@H](O[C@H]2C[C@@H](O)[C@@]3(CO)[C@H]4[C@H](O)C[C@]5(C)[C@@H](C6=CC(=O)OC6)CC[C@]5(O)[C@H]4CC[C@@]3(O)C2)[C@@H](O)[C@H](O)[C@H]1O` was tested. Which activity, negative = inhibition did it give?
**A.** The activity, negative = inhibition was 10.6% [at 11.4 µM].

**Q.** How did the activity, negative = inhibition turn out when `COc1ccc(C(=O)NC2CC3CCCC(C2)N3CC(C)C)cc1OC` (centres undefined) was run?
**A.** The activity, negative = inhibition was “inactive”.

**Q.** Which AC50 does the source give for `CCCOc1ccc2[nH]cc(C3=CCNCC3)c2n1` here?
**A.** The AC50 was 2.51 µM (active).

**Q.** With `O=P(Nc1ccccc1)(Nc1ccccc1)Oc1cccc(Cl)c1` as the compound, how does the activity, negative = inhibition read?
**A.** The activity, negative = inhibition was -28.2% [at 2.29 µM].

**Q.** Which AC50 does the source give for `COC(=O)NC/C=C\c1nc(CC/C=C\C(=O)O[C@H]2C[C@H]3CC(=O)O[C@@H](/C=C\CC(C)C)C[C@@H]4CC[C@H](C)[C@H](C[C@@H](OC)C[C@H](C2)O3)O4)co1` here?
**A.** Its AC50 is 5.01 µM (active).

**Q.** With `C=C1CC[C@H](O)C/C1=C/C=C1\CCC[C@]2(C)[C@H]1CC[C@H]2[C@@H](C)CCCC(C)C` as the compound, how does the activity, negative = inhibition read?
**A.** The activity, negative = inhibition was “inactive”.

**Q.** Which activity, negative = inhibition does the source give for `C[C@@]12CC[C@H](O[C@@H]3O[C@H](CO)[C@@H](O)[C@H](O)[C@@H]3O)C[C@@H]1CC[C@H]1[C@H]2CC[C@@]2(C)[C@@H](C3=CCOC3=O)CC[C@]12O` here?
**A.** Its activity, negative = inhibition is 0.209% [at 11.4 µM].

**Q.** How did the AC50 turn out when `NC(=O)CI` was run?
**A.** Its AC50 is 0.0631 µM (active).

**Q.** `CC[N@+]1(C)CCC[C@@H](OC(=O)C(O)(c2ccccc2)c2ccccc2)C1` was tested. Which activity, negative = inhibition did it give?
**A.** Its activity, negative = inhibition is “inactive”.

**Q.** With `NCCc1c[nH]c2ccc(OC(=O)C(=O)O)cc12` as the compound, how does the activity, negative = inhibition read?
**A.** Its activity, negative = inhibition is -35.7% [at 11.4 µM].

**Q.** For `CC(=O)N1CC[N+](C)(C)CC1`, which activity, negative = inhibition is on record?
**A.** Its activity, negative = inhibition is “inactive”.

**Q.** With `O=C1CC[C@@]2(O)[C@H]3Cc4ccc(O)c5c4[C@@]2(CCN3CC2CC2)[C@@H]1O5` as the compound, how does the activity, negative = inhibition read?
**A.** The activity, negative = inhibition was “inactive”.

**Q.** How did the AC50 turn out when `CCCc1cc2c(n1Cc1ccc(C)cc1)C(C)C1CN(C(=O)c3ccccc3)C(C)(C(=O)OC)C21` (centres undefined) was run?
**A.** Its AC50 is 3.16 µM (active).

**Q.** For `CC(=O)OC1=CC2=CC[C@H]3[C@H]4CCC(=O)[C@@]4(C)CC(=O)[C@]3(S)[C@]2(C)CC1`, which activity, negative = inhibition is on record?
**A.** The activity, negative = inhibition was -29.7% [at 11.4 µM].

**Q.** With `COc1ccc(NC(=O)N2CCCC3(CCN(C(=O)Oc4ccccc4)CC3)C2)cc1` as the compound, how does the AC50 read?
**A.** The AC50 was 12.6 µM (active).

**Q.** With `C[N+]1(C)C2CC[C@H]1CC(OC(=O)[C@@H](CO)c1ccccc1)C2` (some centres undefined) as the compound, how does the activity, negative = inhibition read?
**A.** Its activity, negative = inhibition is 8.45% [at 11.4 µM].

**Q.** With `CC(C)[C@@H]1CN[C@H](C(=O)O)[C@@H]1CC(=O)O` as the compound, how does the activity, negative = inhibition read?
**A.** The activity, negative = inhibition was “inactive”.

**Q.** For `Cc1nc2ccccc2cc1C[N+]12CN3CN(CN(C3)C1)C2`, which activity, negative = inhibition is on record?
**A.** The activity, negative = inhibition was -6.46% [at 11.4 µM].

**Q.** For `O=C1CCCN1CC#CCN1CCCC1`, which activity, negative = inhibition is on record?
**A.** The activity, negative = inhibition was “inactive”.

**Q.** How did the activity, negative = inhibition turn out when `C[C@H](N)[C@H](O)c1ccc(O)c(O)c1` was run?
**A.** The activity, negative = inhibition was “inactive”.

**Q.** `CC1(C)CCC2=C(O1)c1ccccc1C(=O)C2=O` was tested. Which AC50 did it give?
**A.** The AC50 was 15.8 µM (active).

**Q.** Which activity, negative = inhibition does the source give for `CN1[C@H]2CC(=O)C[C@@H]1[C@@H](O)C2` here?
**A.** The activity, negative = inhibition was -6.95% [at 25.6 µM].

**Q.** With `CCCCC1(CCCC)C(=O)NC(=Nc2cccc(C)c2)NC1=O` as the compound, how does the AC50 read?
**A.** The AC50 was 12.6 µM (active).

**Q.** For `Cc1cc(NC(=O)CCC(=O)N2CCC3(CC2)OCCO3)no1`, which activity, negative = inhibition is on record?
**A.** Its activity, negative = inhibition is “inactive”.

**Q.** With `CCC1(CC)C(=O)C=CNC1=O` as the compound, how does the activity, negative = inhibition read?
**A.** The activity, negative = inhibition was “inactive”.

**Q.** With `O=C(O)c1ccccc1Nc1cccc(C(F)(F)F)c1` as the compound, how does the activity, negative = inhibition read?
**A.** The activity, negative = inhibition was -0.956% [at 25.6 µM].

**Q.** How did the activity, negative = inhibition turn out when `C[C@H](NC(C)(C)C)C(=O)c1cccc(Cl)c1` was run?
**A.** Its activity, negative = inhibition is “inactive”.

**Q.** For `CC(C)c1c(CN(C)[C@@H](C)Cc2ccccc2)n(C)n(-c2ccccc2)c1=O`, which AC50 is on record?
**A.** Its AC50 is 3.98 µM (active).

**Q.** `COc1cc2c(cc1OC)[C@@]13CCN4C=C5CCO[C@H]6CC(=O)N2[C@@H]1[C@@H]6[C@H]5C[C@H]43` was tested. Which activity, negative = inhibition did it give?
**A.** The activity, negative = inhibition was 13.3% [at 11.4 µM].

**Q.** For `CC[N+](C)(C)c1cccc(O)c1`, which activity, negative = inhibition is on record?
**A.** Its activity, negative = inhibition is “inactive”.

**Q.** How did the activity, negative = inhibition turn out when `CC1=CC(=O)C2=C(C)C[C@@H](O)[C@@H]3[C@@H](OC(=O)[C@H]3C)[C@H]12` was run?
**A.** Its activity, negative = inhibition is “inactive”.

**Q.** With `CC(C)CNC(=S)NC1CC2CCCC(C1)N2Cc1ccco1` (centres undefined) as the compound, how does the activity, negative = inhibition read?
**A.** Its activity, negative = inhibition is 2.91% [at 2.29 µM].

**Q.** With `N#C/C(=C\c1ccc(O)c(O)c1)C(=O)NCCCNC(=O)/C(C#N)=C/c1ccc(O)c(O)c1` as the compound, how does the AC50 read?
**A.** The AC50 was 2 µM (active).

**Q.** For `O=c1c2ccccc2nc(N2CCCC2)n1-c1ccc(Cl)cc1`, which AC50 is on record?
**A.** Its AC50 is 12.6 µM (active).

**Q.** With `Cc1cc(C)c(-n2c(O)c(C=NCCN3CCOCC3)c(=O)[nH]c2=O)c(C)c1` as the compound, how does the AC50 read?
**A.** Its AC50 is 25.1 µM (active).

**Q.** Which activity, negative = inhibition does the source give for `O=P(O)(O)c1ccccc1` (tested in a mixture with another compound) here?
**A.** Its activity, negative = inhibition is -7.35% [at 11.4 µM].

**Q.** Which AC50 does the source give for `C[C@H](N)c1cccc(Cl)c1Cl` here?
**A.** The AC50 was 25.1 µM (active).

**Q.** Which activity, negative = inhibition does the source give for `NC[C@@H](CC(=O)O)c1ccc(Cl)cc1` here?
**A.** The activity, negative = inhibition was “inactive”.

**Q.** `C[N+]12CCC(CC1)[C@@H](OC(=O)C(O)(c1ccccc1)c1ccccc1)C2` was tested. Which activity, negative = inhibition did it give?
**A.** The activity, negative = inhibition was “inactive”.

**Q.** With `O=C(Oc1ccccc1)N1CCC[C@@]2(CCN(C(c3ccccc3)c3ccccc3)C2)C1` as the compound, how does the AC50 read?
**A.** The AC50 was 10 µM (active).

**Q.** Which activity, negative = inhibition does the source give for `O=C1OC(=O)[C@@H]2[C@@H]1[C@@H]1CC[C@H]2O1` here?
**A.** The activity, negative = inhibition was “inactive”.

**Q.** How did the activity, negative = inhibition turn out when `NC[C@H](CP(=O)(O)O)c1ccc(Cl)cc1` was run?
**A.** Its activity, negative = inhibition is “inactive”.

**Q.** For `C=CCN1C(=O)NC(=O)/C(=C/c2cccn2C)C1=O`, which activity, negative = inhibition is on record?
**A.** The activity, negative = inhibition was 8.88% [at 2.29 µM].

**Q.** With `O=C1N[C@@]2(CN3CCC2CC3)C(=O)N1CN(Cc1ccccc1)c1ccccc1` as the compound, how does the activity, negative = inhibition read?
**A.** Its activity, negative = inhibition is 1.78% [at 11.4 µM].

**Q.** How did the activity, negative = inhibition turn out when `C[C@H](N)[C@@H](O)c1ccccc1` was run?
**A.** The activity, negative = inhibition was “inactive”.

**Q.** With `COC(=O)C1=CCCN(C)C1` as the compound, how does the activity, negative = inhibition read?
**A.** The activity, negative = inhibition was “inactive”.

**Q.** Which AC50 does the source give for `N#Cc1ccc(CN2CC[C@@]3(CCCN(C(=O)Oc4ccccc4)C3)C2)cc1` here?
**A.** The AC50 was 7.94 µM (active).

**Q.** With `O=[N+]([O-])c1cc(-c2ccc([As](=O)(O)O)cc2)ccc1[As](=O)(O)O` as the compound, how does the activity, negative = inhibition read?
**A.** The activity, negative = inhibition was 9.09% [at 11.4 µM].

**Q.** Which activity, negative = inhibition does the source give for `Cc1noc(C)c1C(=O)N1CCC2(CCCN(CC(C)C)C2)CC1` here?
**A.** The activity, negative = inhibition was “inactive”.

**Q.** Which activity, negative = inhibition does the source give for `N[C@@H]1C=CC=C(C(=O)O)C1` here?
**A.** Its activity, negative = inhibition is “inactive”.

**Q.** Which activity, negative = inhibition does the source give for `N[C@@H](CSC1c2ccccc2-c2ccccc21)C(=O)O` here?
**A.** The activity, negative = inhibition was -17.3% [at 11.4 µM].

**Q.** How did the activity, negative = inhibition turn out when `CC(C)CN1CCC2(CC1)CCN(C(=O)Oc1ccccc1)CC2` was run?
**A.** The activity, negative = inhibition was “inactive”.

**Q.** Which activity, negative = inhibition does the source give for `O=C(Oc1ccc([N+](=O)[O-])cc1)N1CCC(N2CCCCC2)CC1` here?
**A.** The activity, negative = inhibition was “inactive”.
